Experimental data as given in PubChem BioAssay (EPA / NIEHS).
“And” between values parts separate entries of the source, which are not always exact repeats. Identical values can stand only once. Inconclusive results are not listed. The source made the active and inactive calls. The calls were made as follows: active = hit-call score of the fitted dose curve at least 0.9, where 1 is the maximum; inconclusive = response in the unintended direction; inactive = score below 0.9.

system: not listed separately; assay: TOX21_p53_BLA_p3_viability: Viability Assessment in the Tox21 HCT-116 p53 Agonism Beta-lactamase Assay, Phase 3 (AID 2283593);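 also: cells exposed to compound for 16 h before reading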
How it was run: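 Cellular ATP was quantified by CellTiter-Glo luminescence, read after 30 min at room temperature. Beforehand, HCT116 cells (4000/well) received compound 5 h post-seeding, 217-fold diluted from DMSO, then incubated 16 h at 37C.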

SMILES	outcome	AC50
O=C(NC(=O)c1c(F)cccc1F)Nc1cc(Cl)c(F)c(Cl)c1F	inactive	
Cc1cccc(N=Nc2ccc(N(C)C)cc2)c1	inactive	
O=S1(=O)OC(c2cc(Br)c(O)c(Br)c2)(c2cc(Br)c(O)c(Br)c2)c2ccccc21		8.86 µM (active)
CC(C=O)Cc1ccc2c(c1)OCO2 (centres undefined)	inactive	
O=C=Nc1ccc(Cl)cc1	inactive	
C#CCOC(=O)/C=C(C)/C=C/CC(C)CCCC(C)C (centres undefined)	inactive	
Nc1ccc(Br)cc1	inactive	
c1ccc2c(c1)Oc1ccccc1O2	inactive	
c1ccc(-c2cccc(-c3ccccc3)c2)cc1	inactive	
C=C(C)C(=O)OCC(CC)CCCC (centres undefined)	inactive	
CC(C)C(C)(N)C#N (centres undefined)	inactive	
O=[N+]([O-])c1cc([As](=O)(O)O)ccc1O	inactive	
CCC[CH2][Sn]([Cl])([Cl])[CH2]CCC		2.47 µM (active) and 1.79 µM (active)
O=C1c2ccccc2C(=O)C1C(=O)C(c1ccccc1)c1ccc(Cl)cc1 (centres undefined)		15.9 µM (active)
CC(C)=CC1C(C(=O)OCc2cccc(Oc3ccccc3)c2)C1(C)C (centres undefined)	inactive	
CC(c1ccc(O)cc1)c1ccc(O)cc1	inactive	
CCCCC(CC)C(=O)Cl (centres undefined)	inactive	

molecular target: Cellular tumor antigen p53 (Homo sapiens) (UniProt P04637); assay: TOX21_p53_BLA_p3_ratio: Tox21 HCT-116 p53 Agonism Beta-lactamase Assay, Ratio, Phase 3 (AID 2283596)
How it was run: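 HCT116 p53-bla cells (4000/well) given compound in DMSO (217-fold dilution) after 5 h, incubated 16 h at 37C. CCF4-AM substrate 2 h at room temperature; 460/530 nm emission ratio, gain fitted against DMSO.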

Sequence of Cellular tumor antigen p53 (Homo sapiens) (P04637 whole entry, looked up): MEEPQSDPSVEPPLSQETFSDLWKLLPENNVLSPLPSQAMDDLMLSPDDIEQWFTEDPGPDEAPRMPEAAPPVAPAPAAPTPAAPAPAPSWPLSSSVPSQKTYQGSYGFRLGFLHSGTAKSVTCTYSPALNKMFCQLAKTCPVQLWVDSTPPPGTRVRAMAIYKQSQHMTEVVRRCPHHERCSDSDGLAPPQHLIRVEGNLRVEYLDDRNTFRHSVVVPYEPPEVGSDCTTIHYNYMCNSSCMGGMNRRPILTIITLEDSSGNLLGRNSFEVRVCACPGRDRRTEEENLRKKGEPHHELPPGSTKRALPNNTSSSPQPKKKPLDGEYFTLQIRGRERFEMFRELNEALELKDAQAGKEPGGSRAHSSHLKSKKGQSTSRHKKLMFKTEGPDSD

SMILES	outcome
Cc1cccc(N=Nc2ccc(N(C)C)cc2)c1	inactive
Cc1cc(Cl)ccc1O	inactive
CC(C=O)Cc1ccc2c(c1)OCO2 (centres undefined)	inactive
CC(C)[N+](=O)[O-]	inactive
Nc1ccc(Br)cc1	inactive
Cc1ccccc1OP(=O)(Oc1ccccc1C)Oc1ccccc1C	inactive
c1ccc(-c2cccc(-c3ccccc3)c2)cc1	inactive
C=C(C)C(=O)OCC(CC)CCCC (centres undefined)	inactive
O=[N+]([O-])c1cc([As](=O)(O)O)ccc1O	inactive
O=C1c2ccccc2C(=O)C1C(=O)C(c1ccccc1)c1ccc(Cl)cc1 (centres undefined)	inactive
CC(c1ccc(O)cc1)c1ccc(O)cc1	inactive
CCN(N=O)C(N)=O	inactive
CCCCS(=O)(=O)Cl	inactive
CCCCC(CC)C(=O)Cl (centres undefined)	inactive
OCCCCO	inactive
OC[P+](CO)(CO)CO	inactive

system: not listed separately; assay: TOX21_p53_BLA_p4_viability: Viability Assessment in the Tox21 HCT-116 p53 Agonism Beta-lactamase Assay, Phase 4 (AID 2283597);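 also: hits lower the luminescence signal meaning cytotoxicity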
How it was run: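 We seeded HCT116 p53 reporter cells at 4000/well and waited 5 h. We then added compounds in DMSO at a 217-fold dilution and incubated for 16 h. Viability was read as CellTiter-Glo luminescence after 30 min at RT.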

SMILES	outcome	AC50
Cc1cc(Cl)ccc1O	inactive	
O=S1(=O)OC(c2cc(Br)c(O)c(Br)c2)(c2cc(Br)c(O)c(Br)c2)c2ccccc21		52.4 µM (active)
O=C=Nc1ccc(Cl)cc1	inactive	
C#CCOC(=O)/C=C(C)/C=C/CC(C)CCCC(C)C (centres undefined)	inactive	
COc1ccc(N)cc1	inactive	
CC(C)[N+](=O)[O-]	inactive	
Nc1ccc(Br)cc1	inactive	
Cc1ccccc1OP(=O)(Oc1ccccc1C)Oc1ccccc1C	inactive	
CC(C)(C1CCC(O)CC1)C1CCC(O)CC1 (centres undefined)	inactive	
c1ccc2c(c1)Oc1ccccc1O2	inactive	
c1ccc(-c2cccc(-c3ccccc3)c2)cc1	inactive	
C=C(C)C(=O)OCC(CC)CCCC (centres undefined)	inactive	
CC(C)C(C)(N)C#N (centres undefined)	inactive	
COCCl	inactive	
C=CC(=O)NC(C)(C)CC(C)=O	inactive	
N#Cc1ccc(Cl)cc1	inactive	
CCC[CH2][Sn]([Cl])([Cl])[CH2]CCC		2.06 µM (active) and 3.45 µM (active)
O=C1c2ccccc2C(=O)C1C(=O)C(c1ccccc1)c1ccc(Cl)cc1 (centres undefined)		37.3 µM (active)
CCN(N=O)C(N)=O	inactive	
OCCCCO	inactive	
Cc1c([N+](=O)[O-])c(C)c([N+](=O)[O-])c(C(C)(C)C)c1[N+](=O)[O-]		42.5 µM (active)
